Measured values from PubChem BioAssay AID1851 (National Center for Advancing Translational Sciences (NCATS), 2009).
Several values for one entry are separate records, joined by “and”; a condition that tells them apart may be missing. Equal entries are not always repeated. About 5,800 (36%) of roughly 16,000 compounds were called active. Roughly 23% stayed inconclusive and do not appear here. Calls follow the shape of the dose curve; as a rule, active = well fitted curve in the direction sought with a large enough effect; inconclusive = small, poorly fitted or top-dose-only effect, or effect the other way; inactive = no such curve, though single readings can be large or run the other way. This is one part of the list. Where a structure was tested more than once in an assay, its records may differ in their call. Square brackets hold non-standard residues; d marks the D form. Peptide text beside a SMILES is read from it.

The molecules below were run against Cytochrome P450 2C19 (Homo sapiens) (UniProt P33261) (assay: Cytochrome panel assay with activity outcomes). Conditions: recombinant CYP, pro-luciferin dealkylation, luminescence, p450-cyp2c19; series mostly up to 57.1 µM; activity, negative = inhibition: at the top concentration.
% is scaled to controls: 0 for no effect and ±100 for the full control effect.

Chain of Cytochrome P450 2C19 (Homo sapiens) (P33261 whole entry, looked up): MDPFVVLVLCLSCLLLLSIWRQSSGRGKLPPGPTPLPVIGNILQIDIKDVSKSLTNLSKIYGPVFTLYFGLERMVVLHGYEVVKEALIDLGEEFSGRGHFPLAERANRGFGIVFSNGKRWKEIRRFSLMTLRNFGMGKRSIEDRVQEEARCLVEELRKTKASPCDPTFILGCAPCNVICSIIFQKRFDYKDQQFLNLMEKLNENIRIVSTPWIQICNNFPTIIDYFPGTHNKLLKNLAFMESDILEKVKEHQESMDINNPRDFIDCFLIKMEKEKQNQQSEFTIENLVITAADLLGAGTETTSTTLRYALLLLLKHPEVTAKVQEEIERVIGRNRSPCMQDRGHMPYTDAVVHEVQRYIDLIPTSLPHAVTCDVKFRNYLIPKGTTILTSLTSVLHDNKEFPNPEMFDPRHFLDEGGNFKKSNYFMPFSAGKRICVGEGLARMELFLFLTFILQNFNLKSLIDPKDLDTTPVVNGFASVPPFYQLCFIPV

Row | Compound | activity, negative = inhibition | AC50
1 | COCC(=O)N1CCC2(CCCN(c3ncccn3)C2)CC1 | -0.728% (inactive) | –
2 | COc1cc(/C=N/NC(=O)c2ccncc2)ccc1OC(=O)c1ccc([N+](=O)[O-])cc1 | – | 14.1 µM (active)
3 | CC(C)=CCC/C(C)=C/CO/N=C1/C[C@@H](O)[C@@H](O)[C@@H]2[C@@H]3C(=O)N(C4CCCCC4)C(=O)[C@H]3CC[C@@H]12 | -41.2% [at 11.4 µM] (inactive) | –
4 | COC(=O)N1CCC2(CCN(Cc3ccccc3OC)CC2)CC1 | -39% (inactive) | –
5 | O=c1c(CCc2ccccc2)nc2cncnc2n1Cc1ccccc1Cl | – | 5.01 µM (active)
6 | Nc1ncnc2c1nc(Sc1ccc(Cl)cc1)n2[C@@H]1O[C@H]2COP(=O)(O)O[C@@H]2[C@H]1O | -24.6% (inactive) | –
7 | Cn1cc(C(=O)OCC2CCN(CCNS(C)(=O)=O)CC2)c2ccccc21 | -2.19% (inactive) | –
8 | Cc1ccccc1/C=C1\OC(=O)c2ccccc21 | – | 7.94 µM (active)
9 | CC(C)NC[C@@H](O)COc1ccccc1-n1cccc1 | -27.9% (inactive) | –
10 | CC1CC(C)CN(C(=O)CNS(=O)(=O)c2ccc(Br)s2)C1 (stereo unspecified) | – | 4.47 µM (active)
11 | c1cncc(-c2cc(NCc3cccs3)ncn2)c1 | -32.9% (inactive) | –
12 | COc1ccc(/C=N/Nc2snc(SC)c2C#N)cc1OC | – | 5.01 µM (active)
13 | CN1CCN(c2ncnc3ccc(-c4cccc(C#N)c4)cc23)CC1 | -31.3% (inactive) | –
14 | CCOC(=S)NC(=O)c1sc2ccccc2c1Cl | – | 3.16 µM (active)
15 | O=C1CC[C@H](NC(=O)c2ccccc2)C(=O)N1 | 28.7% [at 11.4 µM] (inactive) | –
16 | c1ccc(Nc2ncncc2-c2ccc3c(c2)OCO3)cc1 | – | 0.251 µM (active)
17 | Cc1ccc(C(=O)CNc2nc3c(c(=O)[nH]c(=O)n3C)n2Cc2ccccc2)cc1 | – | 5.62 µM (active)
18 | O=C(CN1CCN(Cc2ccccc2)CC1)N1CCCc2c1c(=O)oc1ccc(O)cc21 | – | 3.55 µM (active)
19 | COCCN1C(=O)C(=O)/C(=C(/O)c2cccc(OC)c2)C1c1ccc(C)o1 (stereo unspecified) | -7.14% (inactive) | –
20 | COC(=O)[C@@]1(Cc2ccccc2)[C@H]2c3cc(C(=O)N4CCCC4)n(CC4CC4)c3C[C@H]2CN1C(=O)c1ccccc1 | – | 3.16 µM (active)
21 | Cc1cccc(C)c1NC(=O)Nc1ccc(S(N)(=O)=O)cc1 | 23.1% [at 11.4 µM] (inactive) | –
22 | COc1ccccc1CNc1nc(-c2ccc3c(c2)OCO3)nc2ccccc12 | – | 3.16 µM (active)
23 | O=C1NC(c2cccc([N+](=O)[O-])c2)=CCN1c1ccccc1O | – | 6.31 µM (active)

Row | Compound | activity, negative = inhibition | AC50
24 | NCCSCCC(=O)O | 13.2% [at 11.4 µM] (inactive) | –
25 | O=C(NC(=S)Nc1cccc(Cl)c1N1CCCC1)c1ccc(-c2cccc([N+](=O)[O-])c2)o1 | 4.94% (inactive) | –
26 | COCCNc1ncnc2ccc(-c3ccoc3)cc12 | 21.5% (inactive) | –
27 | Cc1ccc(C(=O)N/N=C\c2ccc[nH]2)cc1[N+](=O)[O-] | 1.23% (inactive) | –
28 | C/C(=C\c1ccc(Cl)cc1)C(C)(C)C(=O)O | -25.9% [at 11.4 µM] (inactive) | –
29 | C[C@H](c1ccccc1)N1C(=O)[C@H]2[C@@H]3[C@H](O)[C@H](O)CC(=O)[C@H]3CC[C@H]2C1=O | -0.855% [at 11.4 µM] (inactive) | –
30 | Cn1c(=O)c2[nH]c([C@@H]3CC(=O)C[C@H](c4nc5c([nH]4)c(=O)n(C)c(=O)n5C)N3)nc2n(C)c1=O | 1.66% [at 11.4 µM] (inactive) | –
31 | Cc1nc2ccc(S(=O)(=O)NC(CC(C)C)C(=O)O)cc2s1 (stereo unspecified) | -7.8% (inactive) | –
32 | Cc1cc([N+](=O)[O-])ccc1NCc1ccccc1 | – | 2 µM (active)
33 | CSc1nc(C)c(CCOC(=O)c2cccc(C)c2)c(=O)[nH]1 | – | 3.16 µM (active)
34 | CCOC(=O)c1c(NC(=O)c2c(C)noc2C)sc2c1CCCCC2 | -4.88% (inactive) | –
35 | Cc1c(NC(=O)Nc2c(Cl)cccc2Cl)c(=O)n(-c2ccccc2)n1C | 10.7% [at 11.4 µM] (inactive) | –
36 | CO[C@@H]1COC(=O)[C@@H](CCSC)NC(=O)C/C=C\[C@@H](C)COC(=O)CCC[C@H]1C | -34.5% [at 11.4 µM] (inactive) | –
37 | N#C/C(=C\N1CCNC1=S)C(=O)c1ccc2ccccc2c1 | -10.2% [at 11.4 µM] (inactive) | –
38 | COC(=O)N1CCC2(CCCN(c3ccccn3)C2)CC1 | – | 3.16 µM (active)
39 | CC1=c2c(oc3cc(O)c(Nc4c(C)cc(O)cc4O)c(C)c23)=CC(=O)C1=Nc1c(C)cc(O)cc1O | – | 3.16 µM (active)
40 | COc1ccc(C(=O)N2CCC3(CC2)CN(C(=O)Nc2cccc(C#N)c2)C3)cc1 | 19.4% (inactive) | –
41 | CC1=CC(=O)CC(C)(C)[C@]1(O)/C=C\C(C)=C\C(=O)O | -25.7% [at 11.4 µM] (inactive) | –
42 | Clc1ccc(-c2noc(CN3CCCCC3)n2)cc1 | – | 1.58 µM (active)
43 | FC(F)(F)c1ccccc1-c1nc(NCc2cccnc2)c2ccccc2n1 | – | 3.98 µM (active)
44 | Cc1ccc(C2CC(C(F)(F)F)n3nc(C(=O)NCCN4CCOCC4)cc3N2)cc1 (stereo unspecified) | -29.1% (inactive) | –
45 | COC(=O)C/C=C\[C@@H](C)[C@@H](/C=N\OCC[C@H]1C=C[C@H](OC(C)=O)[C@@H](COC(C)=O)O1)NS(=O)(=O)c1ccc(C)cc1 | -2.17% [at 11.4 µM] (inactive) | –
46 | Cc1noc(C)c1C(=O)N1CCC[C@@]2(CCN(C(=O)NC(C)C)C2)C1 | -26.5% (inactive) | –

Row | Compound | activity, negative = inhibition | AC50
47 | CCOC(=O)c1cnn(-c2ccccc2)c1-n1cccc1C(=O)C(=O)Nc1ccccc1C(F)(F)F | – | 7.94 µM (active)
48 | O=C(NCc1ccccc1)c1sc(=S)n2c1[nH]c(=O)c1ccccc12 | – | 11.2 µM (active)
49 | O=C(Nc1cccc(F)c1)N1CC[C@@]2(CCCNC2)C1 | – | inactive
50 | CC1(C)NC(=O)N(c2ccc([N+](=O)[O-])c(C(F)(F)F)c2)C1=O | – | 126 nM (active) and 251 nM (active)
51 | CCC/C=C(\CCC)C(NS(C)(=O)=O)c1ccccc1 (stereo unspecified) | – | 7.94 µM (active)
52 | Cc1cc(NC(=O)c2ccc(S(=O)(=O)N(C)C)cc2)n(-c2ccccn2)n1 | 4.21% (inactive) | –
53 | CC(C)N(CCC(=O)c1ccc2ccccc2c1)Cc1ccccc1 | – | inactive
54 | O=C(CC(c1ccccc1)c1ccccc1)NCC1CCCO1 (stereo unspecified) | – | 14.1 µM (active)
55 | O=C(CSc1nc2ccccc2c(=O)n1CCCO)NCc1ccccc1 | – | 11.2 µM (active)
56 | COCC(=O)N1CCC2(CC1)CCN(c1ncccn1)CC2 | 29.1% (inactive) | –
57 | OC[C@@H]1O[C@H](n2cnc3c(/C=C(\O)c4ccccc4)ncnc32)[C@H](O)[C@@H]1O | 34% [at 11.4 µM] (inactive) | –
58 | COc1cccc(Cn2c(=O)c(-c3cccs3)nc3cncnc32)c1 | – | 5.01 µM (active)
59 | CCc1ccccc1NC(=O)CSc1nc(-c2ccccc2)nn1C(=O)c1cccc([N+](=O)[O-])c1 | – | 0.398 µM (active)
60 | O=C(Nc1ccccc1)N1CCCC2(CCNCC2)C1 | 8.07% (inactive) | –
61 | COCCn1c(=O)cnc2cnc(Nc3ccccc3)nc21 | -14.5% (inactive) | –
62 | CCOc1cc(/C=N/NC(=O)c2cccc([N+](=O)[O-])c2)ccc1OS(=O)(=O)c1ccccc1 | – | 14.1 µM (active)
63 | C/C(=C\c1ccco1)C1C(C#N)=C(N)Oc2n[nH]c(-c3ccccc3)c21 (stereo unspecified) | – | 2.24 µM (active)
64 | CC(C)(CO)Cc1cc(C(C)(C)C)c(O)c(C(C)(C)C)c1 | – | 25.1 µM (active)
65 | CC(=O)NCCNc1ncnc2ccc(-c3ccc(C(=O)N(C)C)cc3)cc12 | -6.63% (inactive) | –
66 | COc1ccc(-c2nc3cnc(N(C)C)nc3n(C[C@H]3CCCO3)c2=O)cc1 | 36.9% (inactive) | –
67 | CC(C)CO/N=C1/[C@H]2O[C@@H]2[C@@H](O)[C@H]2[C@H]1CCn1c(=O)n(C)c(=O)n12 | -6.23% [at 11.4 µM] (inactive) | –
68 | Cc1ccccc1-c1cc(C(=O)Nc2nc3c(s2)CCCC3)c2ccccc2n1 | – | 4.47 µM (active)
69 | C[C@@H](C(=O)Nc1ccc2ccccc2c1)[C@@H]1C[C@@]1(C)[C@@H](NC(=O)OCc1ccccc1)c1ccccc1 | – | 3.16 µM (active)

Row | Compound | activity, negative = inhibition | AC50
70 | Cc1ccccc1NC(=O)CSc1nc(N2CCCCC2)nc(N2CCCCC2)n1 | – | 0.355 µM (active)
71 | CC[C@@]1(O)C(=O)OCc2c1cc1n(c2=O)Cc2cc3c(CN(C)C)c(O)ccc3nc2-1 | -16.8% [at 11.4 µM] (inactive) | –
72 | O=C(NC(=S)N(CCCCO)C1CCCCC1)c1sc2ccccc2c1Cl | – | 7.08 µM (active)
73 | CN(C)C(=O)c1ccc(-c2cncnc2NCc2ccccc2)cc1 | -10.8% (inactive) | –
74 | S=C(S)O[C@@H]1C[C@@H]2C[C@H]1[C@@H]1CCC[C@H]21 | – | 15.8 µM (active)
75 | CC(C)CN1CC[C@@]2(CCCN(S(=O)(=O)c3ccccc3)C2)C1 | -20.8% (inactive) | –
76 | O=C1Nc2ccccc2C1=Nc1cccc2ncccc12 | 27.9% [at 11.4 µM] (inactive) | –
77 | COc1ccc(-c2nnc(-c3cccnc3)o2)cc1 | – | 17.8 µM (active)
78 | O=C(O)Cn1c(-c2ccccc2)nc2ccccc21 | -3.11% (inactive) | –
79 | NCC(=O)N[C@H](CO)C(=O)O (H-Gly-[dS]-OH) | -0.959% [at 11.4 µM] (inactive) | –
80 | CC(=O)OC[C@@H]1O[C@H](CCON=C(C)C)C=C[C@@H]1OC(C)=O | -20.6% [at 11.4 µM] (inactive) | –
81 | COCCn1c(=O)c(C)nc2cnc(N(C)C)nc21 | -29.1% (inactive) | –
82 | C=CC(=O)NC(C)(C)Cc1ccccc1 | – | 14.1 µM (active)
83 | O=C1C(Cc2ccccc2)SC(=Nc2ccccc2)N1c1ccccc1 (stereo unspecified) | – | 3.16 µM (active)
84 | C/C(=N\OC(=O)NC1CCCCC1)c1sc(-c2ccccc2)nc1C | – | 5.62 µM (active)
85 | Cc1ccc(-c2nn3c(C)nnc3c3ccccc23)cc1S(=O)(=O)NCc1ccccc1 | – | 5.01 µM (active)
86 | Cc1ccc(-n2[nH]c(C)c(C=Nc3ccc4[nH]c(=O)[nH]c4c3)c2=O)cc1C | -6.05% (inactive) | –
87 | C#CCSc1nnc(-c2sc3ccccc3c2Cl)o1 | -28.6% (inactive) | –
88 | COc1cccc(/C(O)=C2/C(=O)C(=O)N(CCCN3CCOCC3)C2c2ccncc2)c1 (stereo unspecified) | -13.8% (inactive) | –
89 | NC1(C(=O)O)C[C@@H](C(=O)O)[C@H](C(=O)O)C1 | – | inactive and 7.94 µM (active)
90 | CS(=O)(=O)Nc1cccc(-c2cncnc2-n2ccnc2)c1 | -13.4% (inactive) | –
91 | CC(=O)O[C@H]1C2=CO[C@H](C)[C@H]3[C@H]4C5=C([C@H](O)[C@H]6O[C@@H]6C5=O)[C@H](O[C@H]4C)[C@@]23C(=O)[C@H]2O[C@@H]21 | 11.4% [at 11.4 µM] (inactive) | –
